Test results published in PubChem BioAssay AID1159580 (chemical genetic matrix, 2015).
The campaign covered roughly 5,500 compounds. About 2,000 (36%) were called active. Another 18% or so got no clear call; they are omitted. Cut-off read from the data, not from the text of the source: active = normalized growth mostly below about 0.91 (no sharp cut-off); inconclusive = no clear call, values can overlap the other calls; inactive = mostly above about 0.92. This is one part of the list.

Experiment: chemical genetic growth profiling, strain panel (AID 1159580);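 note: tested at 20 µM; growth read once vehicle control cultures reached saturation at 30 °C; 1 = growth at the plate median or of vehicle wells; lower values mean less growth of the strain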
Details: S. cerevisiae deletion strains, growth OD

Measured: normalized growth

CC(=O)OC1CC2C(C)(C)CCCC2(C)C2CCC3(C)C(c4ccoc4)OC(=O)C4OC43C12C (stereo not drawn)
inactive: locus YAL013W, strain DEP1, active compounds read low 0.993 | locus YBR021W, strain FUR4, active compounds read low 0.981 | locus YBR229C, strain ROT2, active compounds read low 0.995 | locus YCL029C, strain bik1, active compounds read low 1.02 | locus YDL035C, strain GPR1, active compounds read low 0.975 | locus YDL074C, strain BRE1, active compounds read low 0.988 | locus YDL101C, strain DUN1, active compounds read low 1.02 | locus YDL134C, strain PPH21, active compounds read low 0.987 | locus YDL185W, strain tfp1, active compounds read low 1.03 | locus YDL192W, strain arf1, active compounds read low 1.01 | locus YDR101C, strain arx1, active compounds read low 1.02 | locus YDR150W, strain NUM1, active compounds read low 1 | locus YDR162C, strain NBP2, active compounds read low 0.979 | locus YDR318W, strain mcm21, active compounds read low 1.01 | locus YDR388W, active compounds read low 1.01 | locus YDR502C, strain sam2, active compounds read low 0.999 | locus YEL061C, strain CIN8, active compounds read low 1 | locus YER110C, active compounds read low 1.02 | locus YER155C, strain BEM2, active compounds read low 1 | locus YER167W, strain BCK2, active compounds read low 1 | locus YGL078C, strain dbp3, active compounds read low 1.01 | locus YGL086W, strain mad1, active compounds read low 1 | locus YGL248W, strain PDE1, active compounds read low 1 | locus YGR135W, strain pre9, active compounds read low 1 | locus YGR252W, strain gcn5, active compounds read low 0.914 | locus YHR030C, strain SLT2, active compounds read low 1.01 | locus YHR079C, strain IRE1 (second series), active compounds read low 1.01 | locus YHR094C, strain hxt1, active compounds read low 1.01 | locus YHR129C, strain ARP1, active compounds read low 1 | locus YHR200W, strain rpn10, active compounds read low 1 | locus YIL066C, strain RNR3, active compounds read low 1 | locus YIL073C, strain SPO22, active compounds read low 1.02 | locus YIL125W, strain kgd1, active compounds read low 1.01 | locus YIR030C, strain dcg1, active compounds read low 1.01 | locus YJL095W, strain BCK1, active compounds read low 0.991 | locus YJL134W, strain LCB3, active compounds read low 1.01 | locus YJL168C, strain set2, active compounds read low 1.01 | locus YJL187C, strain SWE1 (second series), active compounds read low 0.999 | locus YJR043C, strain POL32, active compounds read low 0.978 | locus YJR075W, strain HOC1, active compounds read low 0.995 | locus YKL009W, strain mrt4, active compounds read low 1 | locus YKL068W, active compounds read low 1.01 | locus YKL085W, strain MDH1 (second series), active compounds read low 1 | locus YKL085W, strain MDH1, active compounds read low 1 | locus YKL190W, strain CNB1, active compounds read low 1 | locus YKR001C, strain vps1, active compounds read low 0.993 | locus YLR039C, strain RIC1, active compounds read low 1.01 | locus YLR058C, strain SHM2, active compounds read low 1.01 | locus YLR102C, strain apc9, active compounds read low 1.01 | locus YLR262C, strain YPT6, active compounds read low 1.03 | locus YLR268W, strain sec22, active compounds read low 1.01 | locus YLR330W, strain CHS5, active compounds read low 1.01 | locus YLR342W, strain FKS1 (second series), active compounds read low 0.954 | locus YLR371W, strain rom2, active compounds read low 1.02 | locus YLR418C, strain cdc73, active compounds read low 1.01 | locus YML016C, strain PPZ1, active compounds read low 1.01 | locus YML032C, strain rad52, active compounds read low 1.01 | locus YML124C, strain tub3, active compounds read low 1.02 | locus YMR078C, strain ctf18, active compounds read low 1.02 | locus YMR223W, strain ubp8, active compounds read low 1 | locus YMR263W, strain SAP30, active compounds read low 1.01 | locus YMR307W, strain GAS1, active compounds read low 0.854 | locus YNL067W, strain RPL9B, active compounds read low 1.02 | locus YNL153C, strain GIM3, active compounds read low 1 | locus YNL233W, strain BNI4, active compounds read low 0.99 | locus YNL250W, strain rad50, active compounds read low 1.01 | locus YNL271C, strain bni1, active compounds read low 0.998 | locus YNL298W, strain CLA4, active compounds read low 1.01 | locus YNL307C, strain MCK1, active compounds read low 1.01 | locus YNR052C, strain pop2, active compounds read low 1.01 | locus YOL012C, strain htz1 0.802 | locus YOL147C, strain pex11, active compounds read low 1.01 | locus YOR061W, strain CKA2, active compounds read low 1.01 | locus YOR069W, strain VPS5, active compounds read low 1.01 | locus YOR136W, strain idh2, active compounds read low 1.01 | locus YOR144C, strain elg1, active compounds read low 1.01 | locus YOR184W, strain ser1, active compounds read low 1.01 | locus YOR316C, strain cot1, active compounds read low 1.01 | locus YPR119W, strain clb2, active compounds read low 1.01 | locus YPR141C, strain kar3, active compounds read low 1.02 | locus YPR163C, strain tif3, active compounds read low 1.02 | locus YPR167C, strain met16, active compounds read low 1.01 | strain wtn01, active compounds read low 1
